Bioassay records as filed in PubChem BioAssay.
The list is not random: actives were taken first. Their share in the collection is about 3.2%.
Tau FP inhib – tau fibrillization inhibition (FP); P10636; K18 P301L tau heparin fibrillization, Alexa594 FP, 6 h; Potency, µM (titrated, usually from 57.7 µM), usual class: inhibitors; 280,000 tested, 0.39% active; note: nearly all actives have a fitted effect of over 55% in size
Target sequence (P10636 561-689 P618L limits assumed): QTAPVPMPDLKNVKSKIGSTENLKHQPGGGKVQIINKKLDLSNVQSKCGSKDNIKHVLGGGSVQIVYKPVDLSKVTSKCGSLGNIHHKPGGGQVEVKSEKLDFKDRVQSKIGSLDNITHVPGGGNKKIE
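Human K18 P301L fragment (15 uM unlabeled plus 0.24 uM Alexa 594-labeled) in 100 mM sodium acetate pH 7 with compound, aggregation induced by 20 uM heparin for 6 hr at 37 C. ThT (30 uM) added for 1 hr, then Alexa 594 FP read.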
GoLoco inh red – blocks human Gai1 binding to RGS12 GoLoco peptide, red readout; P63096; Gai1:RGS12 GoLoco peptide FP, rhodamine, 10 min; Potency, µM (series often up to 61.6 µM), usual class: inhibitors; 230,000 tested, 0.44% active; AID 880; active = well fitted inhibition curve with a large enough effect, not every such curve was filed as active; inactive = no such curve, though single readings can be large or run the other way; note: nearly all actives have a fitted effect of over 30% in size
TR SRC2 fluor cs – counter-screen for TRb-SRC2 inhibitors: fluorescence interference; Potency, µM (doses to about 106 µM); AID 1479; TRb/SRC2 Texas Red total fluorescence interference; 280,000 tested, 0.29% active; active = well fitted curve in either direction with a large enough effect; inconclusive = small, poorly fitted or top-dose-only effect
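Flags fluorescent or light-absorbing compounds by total fluorescence, S + 2P, at 555 nm excitation and 632 nm emission. Mixture: 20 nM Texas Red SRC2 peptide, 0.6 uM human TRb LBD, 1 uM T3, 5% DMSO; compound exposure 5 h at ambient temperature.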
TRb-SRC2 inh – inhibitors of human thyroid hormone receptor beta-SRC2 interaction. TRbeta-SRC2 peptide binding, fluorescence polarization; receptor liganded with 1 µM T3. Potency, µM (titrated, usually from 106 µM), actives largely listed as inhibitors. P10828. 280,000 tested, 0.065% active; note: nearly all actives have a fitted effect of over 50% in size
Target sequence (P10828 whole entry, looked up): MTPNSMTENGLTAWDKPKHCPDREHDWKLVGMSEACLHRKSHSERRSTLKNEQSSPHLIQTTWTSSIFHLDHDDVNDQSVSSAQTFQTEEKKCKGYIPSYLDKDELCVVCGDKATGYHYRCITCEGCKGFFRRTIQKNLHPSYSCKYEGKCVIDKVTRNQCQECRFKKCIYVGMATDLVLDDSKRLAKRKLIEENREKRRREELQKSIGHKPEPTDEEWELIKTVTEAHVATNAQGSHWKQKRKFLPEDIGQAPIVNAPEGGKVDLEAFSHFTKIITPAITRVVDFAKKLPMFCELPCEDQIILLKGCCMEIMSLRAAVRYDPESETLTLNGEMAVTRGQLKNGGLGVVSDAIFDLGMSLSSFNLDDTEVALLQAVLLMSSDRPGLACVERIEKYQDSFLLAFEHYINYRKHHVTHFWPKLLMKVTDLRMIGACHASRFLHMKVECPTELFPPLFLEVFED
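Fluorescence polarization of 20 nM Texas Red SRC2 peptide (20-aa NR interaction domain) bound to 0.6 uM human TRb ligand-binding domain, with 1 uM T3, after 5 hr at ambient temperature; inhibition seen as decreased polarization.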
Tau fluor counter – counter-screen for tau fibril formation inhibitors | 280,000 tested, 0.93% active | AID 1463 | Potency, µM (highest dose often 57.7 µM) | tau K18 P301L Alexa594 fluorescence, heparin fibrillization; note: nearly all actives have a fitted effect of over 55% in size
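Human K18 P301L tau (15 uM unlabeled plus 0.24 uM Alexa 594-labeled, final) in 100 mM sodium acetate pH 7 was mixed with compound and 20 uM heparin and incubated 6 hr at 37 C.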
Tau ThT inhib – tau fibrillization inhibition (ThT binding). 270,000 tested, 2.1% active. AID 1460. Potency, µM (series often up to 57.4 µM), actives largely listed as inhibitors. recombinant tau K18 P301L (four-repeat tau fragment), heparin-induced fibrillization, ThT fluorescence; note: nearly all actives have a fitted effect of over 55% in size
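Tau K18 P301L fragment (15 uM unlabeled plus 0.24 uM Alexa 594-labeled) in 100 mM sodium acetate pH 7 with compound, fibrillization induced by 20 uM heparin for 6 hr at 37 C. Thioflavin T (30 uM) added, fluorescence read after 1 hr (ex 450, em 510 nm).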
Each line names hits and unclear results; the compound was inactive in the other large screens; [ ] = dose if it differs, or a comment. Unless noted, calls come from the whole dose curve; as a rule, active = well fitted curve in the direction sought with a large enough effect; inconclusive = small, poorly fitted or top-dose-only effect, or another doubt; inactive = no such curve, though single readings can be large; an effect the other way counts as inactive or inconclusive.

Nc1c(C(=O)Nc2ccccc2)sc2ncc([N+](=O)[O-])cc12	Tau ThT inhib inconclusive
COc1cccc(Oc2cn[nH]c2-c2ccc(O)cc2O)c1	Tau FP inhib inconclusive, Tau fluor counter inconclusive
CCC(=O)NCCCC[C@H](NC(=O)OCc1ccccc1)C(=O)Nc1ccc2c(C)cc(=O)oc2c1	none (no result: Tau FP inhib, GoLoco inh red, Tau fluor counter, Tau ThT inhib)
COc1cc(N/N=C(\C)c2ccc(N)cc2)nc(-c2ccccc2)n1	Tau fluor counter 14µM[quencher], Tau ThT inhib 16µM
CCOC(=O)c1oc2ccccc2c1CSc1nnnn1-c1ccc(C)cc1	Tau fluor counter inconclusive
COc1ccc2c(n1)Sc1nc3ccccc3nc1N2	Tau fluor counter 3.98µM[quencher], Tau ThT inhib 1µM
CCCCn1nc(NC(=O)c2cccc(Cl)c2)c2cc3ccccc3nc21	none (no result: GoLoco inh red)
Nc1cccc2c1C(=O)N(C(=O)/C=C/c1cccc(Br)c1)C2=O	Tau FP inhib inconclusive, Tau ThT inhib 25.1µM
O=[N+]([O-])c1cccc2c[nH]nc12	TR SRC2 fluor cs inconclusive, Tau ThT inhib inconclusive
CCOC(=O)c1c(C)[nH]c(C2=NNC(=Nc3cccc(Cl)c3)SC2)c1C	Tau FP inhib inconclusive, Tau fluor counter inconclusive, Tau ThT inhib 13µM
CCN1C(=O)CC(C(=O)Nc2ccc(OC)cc2)SC1=Nc1ccc(C)c(C)c1 (configuration not stated)	Tau FP inhib inconclusive (no result: GoLoco inh red)
O=C1CSc2ccc(C(=O)Nc3cccc(S(=O)(=O)Nc4ccc(Br)cc4)c3)cc2N1	Tau FP inhib 17.8µM, Tau fluor counter 10µM[quencher]
COc1ccc(N=C2NN=C(c3c(C)[nH]c4ccccc34)CS2)cc1	Tau fluor counter 25.1µM[quencher], Tau ThT inhib inconclusive
O=C(Nc1ccc2c(c1)OCCO2)c1cc2sccc2n1Cc1ccccc1	Tau fluor counter 14.1µM[quencher]
Cc1cc(C)cc(NC(=O)C2CCCN2S(=O)(=O)c2ccc3nc(-c4ccccc4)[nH]c3c2)c1 (configuration not stated)	Tau FP inhib inconclusive, Tau fluor counter 14µM[quencher] (no result: GoLoco inh red)
Cc1nc(N)sc1N=Nc1ccc(Br)cc1	Tau fluor counter 15.8µM[quencher], Tau ThT inhib 3.98µM
COc1ccc(/C=C/C(=O)c2ccc(Cl)cc2)c(OC)c1	Tau ThT inhib inconclusive
CCOc1ccc(CNC(=O)c2ccc3c(c2)sc2nc(-c4ccc(OC)cc4)cn23)cc1	TR SRC2 fluor cs 40µM[quencher] (no result: GoLoco inh red)
Clc1nnc(NN=C2CCCC2)c2ccccc12	Tau fluor counter inconclusive, Tau ThT inhib 25µM
CC[C@](N)(CCC(=O)O)C(=O)O	TRb-SRC2 inh inconclusive
Cc1ccc(N=Nc2[nH]c3ccccc3c2O)cc1	GoLoco inh red 12.6µM
Nc1n[nH]c(C2CC2)c1N=Nc1ccc(Cl)cc1	Tau fluor counter 15.8µM[quencher], Tau ThT inhib 10µM
COc1cc(OC)cc(-c2nnc3n2N=C(c2ccc(OC)cc2OC)CS3)c1	none (no result: Tau FP inhib, GoLoco inh red, Tau fluor counter, Tau ThT inhib)
CCc1nnc(NS(=O)(=O)c2ccc(Nc3ccc([N+](=O)[O-])c4nonc34)cc2)s1	Tau ThT inhib 14.1µM
CC[C@H](C)[C@H](N)C(=O)N[C@@H](CCCNC(=N)N)C(=O)N[C@@H](CCC(N)=O)C(=O)NCC(=O)N1CCC[C@H]1C(=O)N[C@@H](CCCCN)C(=O)N[C@@H](CCC(=O)O)C(=O)N1CCC[C@H]1C(=O)N[C@@H](Cc1ccccc1)C(=O)N[C@@H](CCCNC(=N)N)C(=O)N[C@@H](CC(=O)O)C(=O)N[C@@H](Cc1ccc(O)cc1)C(=O)N[C@H](C(=O)N[C@@H](CC(=O)O)C(=O)N[C@@H](CCCNC(=N)N)C(=O)N[C@@H](Cc1ccccc1)C(=O)N[C@@H](Cc1ccc(O)cc1)C(=O)N[C@@H](CCCCN)C(=O)N[C@H](C(=O)N[C@@H](CC(C)C)C(=O)O)[C@@H](C)O)C(C)C	none (no result: Tau FP inhib, GoLoco inh red, Tau fluor counter, Tau ThT inhib)
FC(F)(F)c1cnc(/C=C/Nc2ccccc2Cl)c(Cl)c1	none
Oc1ccc(NCc2cccc(OCc3ccc(F)cc3)c2)cc1	Tau FP inhib inconclusive, TRb-SRC2 inh 11µM, Tau fluor counter inconclusive, Tau ThT inhib 22µM
Nc1c(Cl)ncnc1N/N=C/c1ccccn1	Tau ThT inhib inconclusive
CC[C@H](C)[C@H](NC(=O)[C@H](CC(C)C)NC(=O)[C@@H](N)CO)C(=O)NCC(=O)N[C@@H](CCCCN)C(=O)N[C@H](C(=O)O)C(C)C	none (no result: Tau FP inhib, GoLoco inh red, Tau fluor counter, Tau ThT inhib)
O=c1c(Cl)c(Cl)cnn1Cc1nnc(-c2ccc(Cl)cc2)o1	Tau FP inhib inconclusive, Tau ThT inhib 28µM
COc1cc(/C=C/C(=O)N2C(=O)c3cccc(N)c3C2=O)cc(OC)c1OC	Tau FP inhib inconclusive, Tau ThT inhib inconclusive
COc1ccccc1-c1cc(C(=O)Nc2sc3c(c2C#N)CCCC3)no1	Tau FP inhib inconclusive, Tau ThT inhib 35µM (no result: GoLoco inh red)
CC(=O)/C(N=Nc1ccc2c(c1)OCO2)=C(\C)O	Tau ThT inhib 3.55µM
NC(=O)c1sc2nc(-c3ccco3)ccc2c1N	Tau fluor counter inconclusive, Tau ThT inhib 6.31µM
COCCCNC(=O)c1nn(C)c2c1CS(=O)(=O)c1ccccc1-2	TR SRC2 fluor cs 100µM[quencher] (no result: GoLoco inh red)
COc1cc2c(cc1O)C(Cc1ccc(O)cc1)[N+](C)(C)CC2 (configuration not stated)	none
Nc1c(N2CCCC2)cc(Cl)c2nonc12	Tau FP inhib inconclusive, TRb-SRC2 inh inconclusive, Tau ThT inhib 2.82µM (no result: GoLoco inh red)
O=C1c2c(O)cc(O)cc2OC(c2ccc(O)c(O)c2)C1O (configuration not stated)	Tau ThT inhib inconclusive
CO/N=C/c1ccc(Oc2ccc([N+](=O)[O-])cc2[N+](=O)[O-])c(OC)c1	none
CO/N=C/C=C1/N(C)c2ccccc2C1(C)C	Tau FP inhib inconclusive
CC[C@H](C)[C@H](NC(=O)[C@H](CCC(=O)O)NC(=O)[C@H](CC(N)=O)NC(=O)[C@@H](N)[C@@H](C)O)C(=O)N[C@H](C(=O)N[C@@H](CCC(=O)O)C(=O)N[C@@H](CCC(=O)O)C(=O)N[C@@H](CCC(N)=O)C(=O)N[C@@H](Cc1ccc(O)cc1)C(=O)N[C@H](C(=O)N1CCC[C@H]1C(=O)N[C@@H](CCC(N)=O)C(=O)N[C@@H](CO)C(=O)N[C@@H](CC(C)C)C(=O)N[C@@H](C)C(=O)N[C@H](C(=O)N[C@@H](CC(C)C)C(=O)N[C@@H](CCC(=O)O)C(=O)N[C@@H](CO)C(=O)N[C@H](C(=O)N[C@@H](Cc1ccccc1)C(=O)N[C@@H](CCC(N)=O)C(=O)N[C@@H](CCC(=O)O)C(=O)N[C@@H](CC(C)C)C(=O)NCC(=O)N[C@@H](CCCCN)C(=O)N[C@@H](CC(C)C)C(=O)N[C@H](C(=O)NCC(=O)N1CCC[C@H]1C(=O)N[C@@H](CC(N)=O)C(=O)N[C@@H](CO)C(=O)N[C@@H](CCC(N)=O)C(=O)O)[C@@H](C)O)C(C)C)[C@@H](C)O)[C@@H](C)O)C(C)C	none (no result: Tau FP inhib, GoLoco inh red, Tau fluor counter, Tau ThT inhib)
O=C(C1=C[C@@H]2[C@H]3C(=O)N(c4ccccc4)C(=O)[C@H]3[C@@H](C(=O)c3ccc(Cl)cc3)N2C=C1)c1ccccc1	Tau FP inhib inconclusive, Tau fluor counter inconclusive, Tau ThT inhib 14.1µM
CCOc1ccc(-c2[nH]ncc2Oc2cccc(OC)c2)c(O)c1	Tau FP inhib inconclusive, Tau fluor counter 15.8µM[quencher], Tau ThT inhib inconclusive
CCCN(Cc1ccccc1)C(=S)Nc1ccc(OCC)cc1	none
COC(=O)/C(=C/Nc1ccccc1)[N+](=O)[O-]	none
Cc1cc(N2CCN(C)CC2)nc2ccc(NC(=O)Nc3cccc(Cl)c3)cc12	Tau FP inhib inconclusive, Tau fluor counter 3.98µM[quencher], Tau ThT inhib 14.1µM (no result: GoLoco inh red)
Cc1ccc(C(=O)/C=C/c2cn(CC(O)CN3CCOCC3)c3ccccc23)cc1 (configuration not stated)	Tau ThT inhib inconclusive
